The panel holds about 83,000 compounds, 20% with a hit somewhere; the sample as a whole holds those more often.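 Values shown are percent growth following 48 h exposure of cells in 96-well plates to a single concentration of compound; below 10 was considered active.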 A number with no mark means an inactive call. Active and inactive are the calls of the source.

The text below walks through data of PubChem BioAssay (NCI).

Test systems include HCT-15 colon; HT29 colon; SNB-75 CNS; SNB-19 CNS; U251 CNS; PC-3 prostate; SK-MEL-5 melanoma; UACC-62 melanoma; LOX IMVI melanoma; SK-MEL-28 melanoma; EKVX NSCLC; SN12C renal; UO-31 renal; TK-10 renal; ACHN renal; CAKI-1 renal; A498 renal; MOLT-4 leukemia; CCRF-CEM leukemia; SK-MEL-2 melanoma.
Holding throughout (test): NCI-60 one-dose screen, 48 h (100 = growth as untreated, 0 = no growth, -100 = all killed)
What all share (conditions): 10 µM unless noted

Take `CCCCC[C@H](O)C/C=C1/C(=O)C=C[C@@H]1C/C=C\CCCC(=O)OC`: the growth in the assay on HCT-15 colon was 20.8%; with HT29 colon, 3.13% (active); in the assay on SNB-75 CNS it was 96.5%; in the assay with SNB-19 CNS, 60.4%; in the assay on U251 CNS, 45.5%; in the assay with PC-3 prostate it was 26.5%. Also, the growth with SK-MEL-5 melanoma was 38%; with UACC-62 melanoma, 13.6%; in the assay on LOX IMVI melanoma, -43.2% (active); in the assay on SK-MEL-28 melanoma, 28.3%; in the assay on EKVX NSCLC it was 103%; in the assay on SN12C renal it was 11.5%. Further, the growth is 81.5% with UO-31 renal; 82.3% in the assay on TK-10 renal; 75.9% in the assay with ACHN renal; 60.5% in the assay with CAKI-1 renal; 97.5% in the assay with A498 renal; 20.2% in the assay with MOLT-4 leukemia.

For `CCN(CC)c1ccc(C2=NN(C(C)=O)C(c3cc(OC)c(OC)c(OC)c3)C2)cc1` (centres undefined), the growth with HCT-15 colon is 12.8%; in the assay with HT29 colon, 8.86% (active); in the assay with SNB-75 CNS, 17.8%; in the assay on SNB-19 CNS, 40.1%; with U251 CNS, 18.7%; in the assay with PC-3 prostate, 20.4%. The growth in the assay with SK-MEL-5 melanoma is 23.4%; with UACC-62 melanoma, 13.1%; in the assay with LOX IMVI melanoma it was 31.5%; with SK-MEL-28 melanoma it was 51.8%; in the assay on EKVX NSCLC, 29.8%; with SN12C renal, 38.5%. The growth was 39.9% with TK-10 renal; 40.3% in the assay on ACHN renal; 21% with CAKI-1 renal; -22.1% (active) in the assay on A498 renal; 12.6% in the assay with CCRF-CEM leukemia; 5.57% (active) in the assay on MOLT-4 leukemia.

For the molecule `COc1cc(OCc2cccc(-c3ccc(C(O)c4nccs4)cc3)c2C)cc(OC)c1CNCCNC(C)=O` (centres undefined), the growth was 97.7% with HCT-15 colon; 92.9% in the assay with HT29 colon; 85% in the assay on SNB-75 CNS; 94.9% with SNB-19 CNS; 91.1% in the assay on U251 CNS; 90.2% in the assay with PC-3 prostate. The growth is 91.8% with SK-MEL-5 melanoma; 90% in the assay with UACC-62 melanoma; 94.8% in the assay on LOX IMVI melanoma; 94.8% in the assay on SK-MEL-28 melanoma; 122% with SK-MEL-2 melanoma; 97% in the assay with EKVX NSCLC. Besides, the growth was 98.1% with SN12C renal; 98.9% in the assay on TK-10 renal; 101% with ACHN renal; 93.7% in the assay with CAKI-1 renal; 88.2% with A498 renal; 91.9% with CCRF-CEM leukemia. In the assay with MOLT-4 leukemia, the growth was 94.9%.

As to `CCN1C(=O)N(CC)C2Nn3c(s/c(=C4\C(=O)N(CC(C)C)c5ccccc54)c3=O)=NC21` (centres undefined), the growth with HCT-15 colon is 27.3%; in the assay with HT29 colon, 86.4%; in the assay on SNB-75 CNS, 14.1%; in the assay on SNB-19 CNS, 54.7%; in the assay with U251 CNS, 36.3%; with PC-3 prostate it was 38.1%. The growth was 39.9% with SK-MEL-5 melanoma; 45.3% in the assay on UACC-62 melanoma; 54.2% in the assay on LOX IMVI melanoma; 66% with SK-MEL-28 melanoma; 66.4% in the assay on SK-MEL-2 melanoma; 63.8% with EKVX NSCLC. Also, the growth with SN12C renal was 48.9%; with TK-10 renal it was 13.1%; in the assay on ACHN renal it was 52.5%; with CAKI-1 renal, 34.1%; with A498 renal it was -6.38% (active); in the assay with CCRF-CEM leukemia, 42.6%. Besides, the growth with MOLT-4 leukemia is 48.7%.

For `COc1ccc(C(Cc2ccccc2)NCCN2CCOCC2)cc1` (centres undefined), the growth in the assay with HCT-15 colon is 99.8%; in the assay on HT29 colon, 87.7%; in the assay with SNB-75 CNS, 97.4%; with SNB-19 CNS, 106%; in the assay on U251 CNS, 108%; in the assay on PC-3 prostate, 93.8%. Besides, the growth in the assay on SK-MEL-5 melanoma was 108%; in the assay with UACC-62 melanoma, 100%; in the assay with LOX IMVI melanoma it was 91.4%; in the assay on SK-MEL-28 melanoma it was 103%; in the assay with EKVX NSCLC, 104%; with SN12C renal, 99.6%. Besides, the growth in the assay with UO-31 renal is 84.5%; with TK-10 renal, 95.4%; in the assay with ACHN renal it was 106%; with CAKI-1 renal, 98.8%; in the assay with A498 renal, 101%; in the assay with CCRF-CEM leukemia, 113%. The growth in the assay on MOLT-4 leukemia is 93.8%.

On to `CN1C(=O)CNC(=O)[C@H](NC(=O)c2nc3ccccc3cc2O)CSSC[C@H]1C(=O)NCCc1nc2ccccc2cc1O`, for which the growth in the assay with HCT-15 colon is 99.7%; in the assay with HT29 colon, 17.6%; in the assay on SNB-75 CNS it was 129%; in the assay on SNB-19 CNS, 87%; in the assay with U251 CNS it was 71.4%; in the assay on PC-3 prostate, 55.7%. For the same molecule, the growth in the assay on SK-MEL-5 melanoma is 38%; with UACC-62 melanoma, 34.9%; in the assay with LOX IMVI melanoma, -11.5% (active); in the assay with SK-MEL-28 melanoma it was 62.8%; with EKVX NSCLC, 73.9%; with SN12C renal, 69.2%. Also, the growth with UO-31 renal was 56.5%; in the assay on TK-10 renal, 67.9%; in the assay with ACHN renal, 78.6%; with CAKI-1 renal it was 105%; in the assay on A498 renal it was 131%; in the assay with CCRF-CEM leukemia, 23.5%. The growth in the assay with MOLT-4 leukemia is 0.111% (active).

Regarding `O=C1COCCN1c1ccc(NCc2cn(C(=O)c3ccc(Cl)cc3)c3ccccc23)cc1`, the growth was 54.9% with HCT-15 colon; 44.5% in the assay on HT29 colon; 59.6% in the assay on SNB-75 CNS; 91.7% in the assay with SNB-19 CNS; 50.9% in the assay with U251 CNS; 71.4% with PC-3 prostate. Besides, the growth is 25.1% in the assay on SK-MEL-5 melanoma; -41.1% (active) in the assay with UACC-62 melanoma; 77.1% in the assay on LOX IMVI melanoma; 97% in the assay on SK-MEL-28 melanoma; 83.9% with EKVX NSCLC; 74.9% with SN12C renal. For the same molecule, the growth in the assay on UO-31 renal was 43.6%; with TK-10 renal it was -26% (active); with ACHN renal, 65.7%; in the assay with CAKI-1 renal, -28.7% (active); in the assay on A498 renal, -88.9% (active); in the assay with CCRF-CEM leukemia, 77.1%. The growth in the assay with MOLT-4 leukemia is 85.7%.

`O=C(Nc1ccc(Cl)cc1F)c1ccccc1O`: the growth with HCT-15 colon is 42.7%; in the assay on HT29 colon it was 96.4%; in the assay with SNB-75 CNS it was 36.4%; with SNB-19 CNS, 45.8%; in the assay with U251 CNS, 34.6%; in the assay on PC-3 prostate, 59.6%. Further, the growth in the assay with SK-MEL-5 melanoma was -47.5% (active); in the assay with UACC-62 melanoma, 9.27% (active); in the assay on LOX IMVI melanoma, 28.2%; with SK-MEL-28 melanoma, 29.9%; with SK-MEL-2 melanoma, 2.56% (active); with EKVX NSCLC it was 66.2%. For the same molecule, the growth with SN12C renal is 13.7%; in the assay on TK-10 renal it was 56.6%; with ACHN renal, 34.2%; in the assay on CAKI-1 renal it was 35.8%; with CCRF-CEM leukemia it was 53.2%; in the assay on MOLT-4 leukemia it was 29.7%.
